# Screening data: PubChem BioAssay, several laboratories
# INS promoter inh = TRM-6 insulin promoter activity inhibition; inhibition, % at 2 µM; TRM-6 cells (human fetal islet line), insulin promoter-eGFP reporter, imaging; reporter expression induced with tamoxifen; AID 1273; actives 0.9% (n = 130,000);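 active = inhibition above the mean plus 3 SD, with well images judged a real hit on visual review, cut at about 60% in these data, passing the limit was not always enough; inconclusive = inhibition over the cutoff but images rejected on review; inactive = inhibition not above the cutoff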
# Autophagy HCS = autophagy modulation, high-content screen | MEF GFP-LC3 puncta imaging; test concentration mostly 10 µM | calls only at 10 µM (by protocol) | actives 0.98% (n = 190,000) | AID 463193;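 active = percentage of spot-positive cells more than 3 SD above its plate mean, without a fluorescence outlier flag or 80% toxicity; inconclusive = no clear call, values can overlap the other calls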;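 note: spot-positive cell cutoff set from DMSO-treated cells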
# bCat KO growth = beta-catenin-lacking colon tumor cell growth suppression | viability, % at 10 µM | HCT116 beta-catenin knockout viability, CellTiter-Glo, 60 h; hits give low values | actives 1.5% (n = 140,000) | AID 818;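 active = viability at or under a set limit, the compound median less 4 SD, cut at about 6% in these data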;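 note: 0% = Hyamine 1622 control at 20 µM and 100% = untreated cell control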
# Ins promoter up = MIN6 insulin promoter up-regulation; z-score at 5 µM; MIN6 insulin promoter-GFP reporter, high-content imaging; hits give high values; actives 0.3% (n = 190,000);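 active = z-score above 3 at 5 µM with at least 500 cells counted in the well; inconclusive = wells under 500 cells, flagged as cytotoxic or low count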
# HCT116 PTEN-null = PTEN-deleted cell growth suppression; viability, % at 10 µM; HCT116 PTEN-null viability, CellTiter-Glo, 60 h; hits give low values; actives 1.2% (n = 140,000); AID 827;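 active = viability at or below a set limit, 4 SD under the median of all tested compounds, cut at about 3.7% in these data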;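 note: PTEN knockout HCT116 line with beta catenin targeted HCT116 as companion control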
# L major viab = Leishmania major promastigote growth inhibition | inhibition, % at 10 µM | actives 9% (n = 200,000) | AID 1063 | Leishmania major promastigotes, resazurin fluorescence viability; in the data active = inhibition above about 50%;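 note: promastigotes grown with compound for 44 hours at 28 °C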
# Starred values were filed as active, the others as inactive; i = inactive; ? = inconclusive; . = not tested or not shown; + = active, no number; ! = not active in a repeat. Most compounds without a hit are left out; they make up all but 9.6% or so of the library.
SMILES,INS promoter inh,Autophagy HCS,bCat KO growth,Ins promoter up,HCT116 PTEN-null,L major viab
CN(C)CCCN(C(=O)CCc1ccccc1)c1nc2ccc(Br)cc2s1,-47.1,i,.,-2.71,.,61.4*
O=C(NCc1cccnc1)/C(=C/c1ccc(-c2cccc(C(F)(F)F)c2)o1)NC(=O)c1ccccc1,-55.6,i,40.8,-0.18,32.3,84.1*
O=C(/C=C/c1ccc(O)cc1)c1ccc(NC2=C(N3CCCCC3)C(=O)c3ccccc3C2=O)cc1,.,i,13.3,?,24.2,98.8*
c1cncc(N=c2scc(-c3cccc4ccccc34)n2CCCn2ccnc2)c1,-30.8,i,59.4,0.48,58.2,79.9*
CCOC(=O)C1=C(C)NC(SCC(N)=O)=C(C#N)C1c1cccs1 (centres undefined),34.3,i,93.4,-0.18,86.7,2.0
CNCc1ccccc1OCc1ccc(F)cc1,.,i,.,-0.02,.,4.7
CCN(CC)CCNC(=O)C(=O)NCC1OCCN1C(=O)c1ccc2c(c1)OCO2 (centres undefined),18.5,i,96.8,-0.44,98.8,53.7*
COc1ccc(NC(=S)N(CCCN2CCOCC2)C(C)c2cc3cccc(OC)c3o2)cc1 (centres undefined),-50.0,i,.,.,.,5.7
OCc1cn(-c2ccccc2)nc1-c1ccc(-c2nn(-c3ccccc3)cc2CO)cc1,3.2,i,88.7,0.45,94.0,0.1
Fc1ccc2c(c1)/C(=N/Nc1ccccn1)CCS2,.,i,.,-0.61,.,55.0*
COc1ccc(N2CCC(CNC(=S)Nc3cccc(C)c3)C2)cc1 (centres undefined),-50.0,i,88.3,-1.5,97.3,72.4*
COC(=O)c1ccc(OCCOc2ccccc2)cc1,-14.8,i,106.9,.,89.6,-5.5
CCCCC(c1nnnn1CC1CCCO1)N1CCN(Cc2ccccc2)CC1 (centres undefined),25.0,i,95.9,-0.24,95.2,2.8
C/C(=N/NC(=O)c1ccc2c(c1)OCO2)c1ccc(Br)s1,13.3,i,.,-0.41,.,-1.7
C=C(C)COc1ccc(-c2n[nH]c(C)c2Oc2ccccc2OC)c(O)c1,-42.9,i,58.4,0.68,56.0,75.8*
CCOC(=O)N1CCN(C(=O)c2ccc(C)c(S(=O)(=O)Nc3ccccc3)c2)CC1,23.1,i,82.1,0.45,72.0,-0.1
Cc1cc(C)nc(NC(=NCCc2c[nH]c3ccccc23)NC(=O)c2ccco2)n1,-42.4,i,78.1,.,60.6,28.4
COc1cccc(Cn2c(=S)[nH]c3ccc(N4CCOCC4)cc3c2=O)c1,-59.4,i,93.5,0.37,88.7,-6.5
O=C(Nc1ccc(N2CCOCC2)cc1)c1cccc(S(=O)(=O)N2CCCCC2)c1,-8.1,i,94.2,0.88,100.3,97.9*
CCS(=O)(=O)N1Cc2ccccc2CC1C(=O)Nc1nc(C)cs1 (centres undefined),38.9,i,.,-0.72,.,6.4
CC[n+]1c(/C=C(\C)OC)sc2ccccc21,-85.7,i,.,0.09,.,19.3
CCn1c(=O)cc(C(=O)OC)sc1=Nc1ccc(F)c(F)c1,.,i,2.2*,0.24,2.0*,86.2*
O=C(O)c1ccccc1C(=O)NCC(O)c1ccccc1 (centres undefined),.,.,.,-0.01,.,.
COc1ccc(NC(=S)N(CCCN2CCCC2)Cc2ccco2)cc1,.,i,.,0.09,.,14.2
Cc1cc(NC(=O)c2cccs2)n(-c2nc3ccccc3[nH]2)n1,.,i,.,0.07,.,4.0
SMILES,INS promoter inh,Autophagy HCS,bCat KO growth,Ins promoter up,HCT116 PTEN-null,L major viab
O=C(O)c1cn(-c2ccccc2)nc1-c1ccc(Cl)cc1,12.5,i,.,.,.,-3.3
O=C(Nc1ccccc1)N1CCCCC1c1cccnc1 (centres undefined),58.6,i,96.5,0.01,94.2,77.3*
Cc1ccccc1CN(c1ccc(C(=O)Nc2ccccc2C(=O)NCc2ccco2)cc1)S(C)(=O)=O,7.1,i,90.6,0.51,85.9,81.3*
CCN(CC)C(=O)CSc1nc(-c2ccccc2)ccc1C#N,.,i,.,-0.7,.,2.7
O=C(NCc1nc2ccccc2[nH]1)C1=C[C@@H](C2CCCCC2)C[C@@H](OCc2ccc(CO)cc2)O1,.,i,.,0.45,.,73.7*
COC(=O)c1c(NC(=O)/C=C/C(=O)O)sc(Cc2ccccc2)c1C,8.0,i,74.4,-0.2,83.7,-3.9
CC(C)CCN(C(=O)Nc1ccccc1)C(C)c1cccs1 (centres undefined),10.7,i,69.2,0.66,67.1,83.3*
Cc1cccc2cc(CN(C(=S)NCC(C)C)C3CCCC3)c(=O)[nH]c12,30.2,i,77.6,0.02,83.1,64.7*
COc1ccc(C(=O)/C=C/Nc2ccc(S(=O)(=O)Nc3onc(C)c3C)cc2)cc1,29.9,i,102.2,-0.03,100.9,66.3*
Cc1ccc(OCc2ccc(C(=O)Nc3c(C)nn(Cc4c(F)c(F)c(F)c(F)c4F)c3C)o2)c([N+](=O)[O-])c1,.,i,41.4,-0.51,45.7,91.6*
COc1ccc(-c2cc(-c3ccc(F)cc3)nc(N3CCN(C)CC3)n2)cc1,-100.0,i,3.3*,.,3.4*,39.5
Nc1nnc(SCc2ccc([N+](=O)[O-])cc2)s1,13.3,i,.,-0.05,.,0.7
Cc1nn(-c2ccccc2)c(N2CCCC2)c1/C=N/NC(=O)c1cc(-c2ccccn2)nc2ccccc12,.,i,54.1,-0.3,54.1,6.2
COC1=C(Nc2ccc(C)cc2)C(=O)c2ccccc2C1=O,-16.0,i,24.1,-0.08,20.4,15.5
Cc1ccc(NC(=O)C(Cc2ccccc2)N2C(=O)C3C4CCC(C4)C3C2=O)cc1Cl (centres undefined),8.3,i,44.2,0.01,42.1,88.4*
CCN(CC)CCNC(=O)c1ccc2c(=O)n(C3CCCC3)c(=S)[nH]c2c1,-13.2,i,18.9,-0.87,8.2,85.2*
Cc1c(CN2CCCC(C(=O)c3cccc(OC(C)C)c3)C2)c(=O)n(-c2ccccc2)n1C (centres undefined),.,+,.,-0.29,.,17.9
S=c1nc[nH]c2c1sc1nc(-c3ccccc3)c3c(c12)CCCC3,.,i,97.5,-0.32,96.7,32.1
CN(C)CCCN1c2ccccc2Sc2ccc(Cl)cc21,-72.7,i,1.8*!,-0.58,2.7*!,82.8*
O=C(c1cccc(F)c1)n1nnc2ccccc21,81.3*,i,91.7,-0.81,94.7,-6.4
O=C(c1ccccc1)c1ccc(OCCCN2CCCCC2)cc1,-364.3,i,97.0,.,92.1,99.3*
CC(=O)Nc1ccc2c(c1)C(C)(C)C(C)N2C (centres undefined),-114.8,i,.,-0.17,.,94.3*
CC(C)CNS(=O)(=O)c1ccc(CCC(=O)NC2CCCC2)cc1,.,i,.,0.16,.,2.1
Cc1cc(C(=O)NCCC(C)C)c2ccccc2n1,.,.,.,1.05,.,.
